Source: PubChem (National Center for Advancing Translational Sciences (NCATS))
Hits are enriched below; roughly 7.9% of the tested compounds scored in any of these assays.
MARV entry inh = Marburg virus entry inhibition; Potency, µM (highest dose often 37.8 µM), actives largely listed as inhibitors; AID 540276; Marburg virus pseudotyped entry inhibition, cell reporter; hit rate 1.8% among 300,000; calls by dose curve; tested in HEK293 cells
HCMV antiviral = inhibitors of human cytomegalovirus | activity change, negative = inhibition, % at 57.5 µM | HFF cells, HCMV-luciferase reporter, 72 h; hits give low values | AID 1259415 | hit rate 4.5% among 410,000; in the data active = activity change below about -60%; inconclusive = no clear call, values can overlap the other calls; inactive = above about -39%
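Two compound doses tested in HFFs infected with HCMV-luciferase, MOI 1 PFU/cell, 72 h at 37C. Lysate luminescence read with OneGlo; data normalized against buffer-only and 10uM Salinomycin inhibitor controls.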
Lassa entry inh = Lassa virus entry inhibition; Potency, µM (series often up to 37.9 µM), most hits filed as inhibitors; hit rate 1.2% among 300,000; Lassa virus pseudotype entry inhibition, cell reporter; calls by dose curve; tested in HEK293 cells; also: nearly all actives have a fitted effect of over 50% in size
HCV inhibitor = HCV inhibition. Potency, µM (highest dose often 41.8 µM), hits mostly inhibitors. hit rate 3.4% among 340,000. Huh7.5.1 HCVcc-Cre infection, luciferase reporter, 44 h; active = well fitted inhibition curve with a large enough effect; inconclusive = small, poorly fitted or top-dose-only effect, or another doubt; inactive = no such curve, though single readings can be large or run the other way
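HCVcc-Cre virus at an moi near 0.5 was added right after compound to cells cultured 4 h from seeding (1,000 cells/well). Luciferase activity was determined 44 h later, 15 min after substrate addition at RT.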
FMDV inh = foot and mouth disease virus antiviral activity. FMDV antiviral cell-based qHTS. Potency, µM (series often up to 57.9 µM), most hits filed as inhibitors. AID 1159524. hit rate 1.2% among 410,000; calls by dose curve; tested in HEK293T cells; also: read-out not given here; nearly all actives have a fitted effect of over 45% in size
A number is an active result; – = inactive; ? = inconclusive; · = not tested or not shown; + = active, no number; ! = not confirmed by another sample.

SMILES	MARV entry inh	HCMV antiviral	Lassa entry inh	HCV inhibitor	FMDV inh
O=S(=O)(c1ccc(Oc2ccc(S(=O)(=O)N3CCOCC3)cc2)cc1)N1CCOCC1	–	-66	–	?	?
COc1ccc(OC)c(-c2cc(C(=O)NCCc3ccccc3)c3c(-c4ccc(C)cc4)[nH]nc3n2)c1	·	–	–	·	–
Cc1cc(C)n(CCC(=O)N/N=C/c2ccccc2O)n1	–	–	?	?	–
O=C(CSc1nc2c(sc3ccccc32)c(=O)n1CCCN1CCOCC1)NC1CCCC1	8.2µM	–	–	–	–
CCc1nc(NC[C@H]2CCCO2)c(C#N)c2c1COC(C)(C)C2	–	·	·	·	·
CNC(=O)COc1ccc(NC(=O)c2ccc(-c3nn(C)c(=O)c4ccccc34)cc2)cc1	–	–	?	·	–
COc1ccc(C2=Nn3c(nnc3-c3ccccc3OC)SC2)cc1OC1CCOC1 (centres undefined)	·	-90.2	·	·	–
Cc1ccc(-c2csc3ncnc(N4CCN(Cc5ccccc5)CC4)c23)cc1	·	–	·	?	?
Cc1ccc(NC(=O)CN(C)C(=O)Cn2ncc(Cl)c(Cl)c2=O)cc1	5µM	-100	16µM	3.2µM	–
COC(=O)Nc1nnc(-c2ccncc2)s1	–	–	?	–	–
O=C(CSCc1nc2ccccc2[nH]1)N1CCN(c2ccc(F)cc2)CC1	?	–	–	12.6µM	35.5µM
CCNc1c2c(oc(=O)c1N)CCCC2	–	·	·	·	·
COc1cc2c(cc1OC)[C@@H]1O[C@](CCCCN3C(=O)c4ccccc4C3=O)(C2)Oc2cc(C)n(Cc3ccccc3)c(=O)c21	–	·	·	·	·
N=C1S/C(=C\c2ccc(-c3cccc(Cl)c3)o2)C(=O)N1c1nccs1	3.2µM	-78	?	–	–
Cc1nc2c([N+](=O)[O-])c(C)c(C)cc2[nH]1	–	–	–	–	–
O=c1[nH]c(/C(Cl)=C/c2cc(Cl)ccc2O)nc2cc(Cl)ccc12	–	-70.1	–	–	?
Cc1ccc(C(c2sc3nc(-c4ccco4)nn3c2O)N2CCOCC2)cc1 (centres undefined)	·	–	–	·	–
Oc1ccc(/C=N/NC(=S)NC2CC3CCC2C3)cc1 (centres undefined)	?	–	11.2µM	–	–
Cc1c(C(=O)N2CCCC2)oc2c1-c1nn(CC(=O)NCc3cccc(Br)c3)cc1CC2	·	–	?	·	–
C[C@@H]1O[C@@H](O[C@H]2[C@H](O[C@H]3C[C@]4(C)C(C[C@@H](O)C5C([C@]6(C)CC[C@@H](C(C)(C)O)O6)CC[C@]54C)[C@@]4(C)CC[C@H](O)C(C)(C)C34)O[C@H](CO)[C@@H](O)[C@@H]2O)[C@H](O)[C@H](O)[C@H]1O (some centres undefined)	·	–	·	–	–
FC(F)(F)c1cccc(-c2nc3nc(Cl)c(Cl)nc3[nH]2)c1	·	·	·	11.2µM	–
COC(=O)C(c1ccccc1)(c1cn(C)c2ccc(OC)cc12)C(Nc1ccccc1)c1ccccc1 (centres undefined)	·	–	·	·	·
COc1ccc(NC(=O)c2c(NCc3ccc(C)o3)sc3c2CCCCC3)c(OC)c1	·	–	?	·	–
Cc1ccc(S(=O)(=O)N2CCCc3cc(NS(=O)(=O)c4ccc(F)cc4)ccc32)cc1	·	?	?	·	–
CCCc1ccc(-c2cc(C(=O)N3CCN(c4ccccn4)CC3)c3ccccc3n2)cc1	·	-64.4	·	?	?
SMILES	MARV entry inh	HCMV antiviral	Lassa entry inh	HCV inhibitor	FMDV inh
Cc1ccc(C(C)CCN2CCOc3ccc(CN4CCOCC4)cc3C2)o1 (centres undefined)	·	·	·	·	–
CCCCn1c(SCC(=O)/C(C#N)=C(\C)N)nc2ccccc2c1=O	–	-72.7	?	?	–
O=C(CSc1nc2ccc([N+](=O)[O-])cc2[nH]1)NC1CCCCCC1	?	–	–	14µM	5.6µM
Cc1ccc(/C=C/C(=O)Nc2ccc([N+](=O)[O-])cc2)o1	–	–	–	–	–
Cc1ccccc1C(=O)Oc1cc(-c2ccc3c(c2)OCO3)cc(=O)c2c(C)oc(C)c12	–	–	–	·	–
Cc1cccc(NC(=O)C2CCCN(S(=O)(=O)c3ccc4c(c3)oc(=O)n4C)C2)c1 (centres undefined)	?	+!	–	–	–
COCc1ccc(C(=O)N2CCOc3c(cc(-c4cc(C)c5cccc(OC)c5n4)cc3OC)C2)o1	·	·	·	·	–
CCC(C(=O)NCc1ccccc1Cl)n1c(=O)c2cccn2c2ccccc21 (centres undefined)	·	?	–	·	–
CN(Cc1ccccc1)C(=O)C1CCC(CNS(=O)(=O)c2cccc3cccnc23)CC1 (centres undefined)	·	-61.9	·	?	–
CC(=O)c1ccc(NC(=O)Nc2ncn(Cc3cccc(C)c3)n2)cc1	–	–	0.651µM	–	–
Cc1ccc(S(=O)(=O)N2[C@@H](Cc3ccccc3)CO[C@H]2CC(=O)c2ccccc2)cc1	·	-69	·	·	–
Cn1c(-n2cccc2)c(-c2c(-c3ccccc3)[nH]c3c2c(=O)n(C)c(=O)n3C)c(=O)n(C)c1=O	–	–	–	·	–
CN1CCCC1CCNC1C2CC3CC(C2)CC1C3 (centres undefined)	13µM	–	–	·	–
CCOc1ccc(C(=O)Nc2ccccc2N2CCCC2)cc1	–	-76	–	?	–
